Assay results: publication PMC8384837, “Expanding the binding specificity for RNA recognition by a PUF domain”
Positions count from the first letter of the chain named.

Legend:
Test in all cases: yeast three-hybrid, YBZ-1, SC-Leu-His + 0.5 mM 3-AT, 4 days
Conditions in all cases: tags: N-Gal4 AD-HA kept; label: inside an RPR1-promoter hybrid RNA with tandem MS2 sites; ssRNA
PUM1 PUF domain R3-EWS = PUM1 PUF domain R3-EWS (Homo sapiens, UniProt Q14671 828-1176, C935E;R936W;Q939S)
Outline: (§1)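 The interaction score is the log change in variant frequency from input to selection. Scores were computed in log2 with a pseudocount of 1 for absent variants, using Illumina sequencing of PCR-amplified repeat regions. The input came from four days on SC-Leu and the selection from four days on SC-Leu-His + 0.5 mM 3-AT. The cells were strain YBZ-1 (LexA–MS2 coat fusion, HIS3 reporter) co-expressing Pumilio-1 PUF domain libraries and matching RNA elements from a centromeric plasmid.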

PUM1 PUF domain R6-HYL = target: T1, PUM1 PUF domain R6-HYL (Homo sapiens, UniProt Q14671 828-1176, N1043H;Q1047L)
T1 sequence: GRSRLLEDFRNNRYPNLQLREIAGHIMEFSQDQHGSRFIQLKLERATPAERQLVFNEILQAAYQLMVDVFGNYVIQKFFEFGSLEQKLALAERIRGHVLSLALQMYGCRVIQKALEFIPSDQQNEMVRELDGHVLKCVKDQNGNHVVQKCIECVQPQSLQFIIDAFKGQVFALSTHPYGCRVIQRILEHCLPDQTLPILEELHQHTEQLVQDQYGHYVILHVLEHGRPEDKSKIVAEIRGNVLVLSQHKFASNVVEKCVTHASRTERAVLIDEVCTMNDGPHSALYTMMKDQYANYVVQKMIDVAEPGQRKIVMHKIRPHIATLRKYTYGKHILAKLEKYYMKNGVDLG
Outline: as §1

PUM1 PUF domain R3-GRP = PUM1 PUF domain R3-GRP (Homo sapiens, UniProt Q14671 828-1176, C935G;Q939P)
Outline: as §1

PUM1 PUF domain R3-SRC = PUM1 PUF domain R3-SRC (Homo sapiens, UniProt Q14671 828-1176, C935S;Q939C)
Outline: as §1

PUM1 PUF domain R7-KYR = PUM1 PUF domain R7-KYR (Homo sapiens, UniProt Q14671 828-1176, S1079K;N1080Y;E1083R)
Outline: as §1

PUM1 PUF domain R5-DRC = PUM1 PUF domain R5-DRC (Homo sapiens, UniProt Q14671 828-1176, C1007D;Q1011C)
Outline: as §1

PUM1 PUF domain R5-MRN = PUM1 PUF domain R5-MRN (Homo sapiens, UniProt Q14671 828-1176, C1007M;Q1011N)
Outline: as §1

PUM1 PUF domain R6-SFS = target: T2, PUM1 PUF domain R6-SFS (Homo sapiens, UniProt Q14671 828-1176, N1043S;Y1044F;Q1047S)
T2 sequence: T1 sequence with H216S, Y217F, L220S
Outline: as §1

PUM1 PUF domain R3-YFG = PUM1 PUF domain R3-YFG (Homo sapiens, UniProt Q14671 828-1176, C935Y;R936F;Q939G)
Outline: as §1

PUM1 PUF domain R5-DHV = PUM1 PUF domain R5-DHV (Homo sapiens, UniProt Q14671 828-1176, C1007D;R1008H;Q1011V)
Outline: as §1

PUM1 PUF domain R8-KRR = PUM1 PUF domain R8-KRR (Homo sapiens, UniProt Q14671 828-1176, N1122K;Y1123R;Q1126R)
Outline: as §1

PUM1 PUF domain R6-NWP = target: T3, PUM1 PUF domain R6-NWP (Homo sapiens, UniProt Q14671 828-1176, Y1044W;Q1047P)
T3 sequence: T1 sequence with H216N, Y217W, L220P
Outline: as §1

PUM1 PUF domain R1-NRR = PUM1 PUF domain R1-NRR (Homo sapiens, UniProt Q14671 828-1176, S863N;Q867R)
Outline: as §1

PUM1 PUF domain R4-GPQ = PUM1 PUF domain R4-GPQ (Homo sapiens, UniProt Q14671 828-1176, N971G;H972P)
Outline: as §1

PUM1 PUF domain R5-KPC = PUM1 PUF domain R5-KPC (Homo sapiens, UniProt Q14671 828-1176, C1007K;R1008P;Q1011C)
Outline: as §1

PUM1 PUF domain R7-RIQ = PUM1 PUF domain R7-RIQ (Homo sapiens, UniProt Q14671 828-1176, S1079R;N1080I;E1083Q)
Outline: as §1

PUM1 PUF domain R6-EWC = target: T4, PUM1 PUF domain R6-EWC (Homo sapiens, UniProt Q14671 828-1176, N1043E;Y1044W;Q1047C)
T4 sequence: T1 sequence with H216E, Y217W, L220C
Outline: as §1

PUM1 PUF domain R6-VWQ = target: T5, PUM1 PUF domain R6-VWQ (Homo sapiens, UniProt Q14671 828-1176, N1043V;Y1044W)
T5 sequence: T1 sequence with H216V, Y217W, L220Q
Outline: as §1

PUM1 PUF domain R8-LYC = PUM1 PUF domain R8-LYC (Homo sapiens, UniProt Q14671 828-1176, N1122L;Q1126C)
Outline: as §1

PUM1 PUF domain R8-RSR = PUM1 PUF domain R8-RSR (Homo sapiens, UniProt Q14671 828-1176, N1122R;Y1123S;Q1126R)
Outline: as §1

Question: “GGCUAGAACUAGUGGAUCCCCCGGCGCCCGGCGGCUCGAGCCCGGGUAAGUGUAAAUAGUCUGCAUGCCGCCGGGCGCCAUGCCUGCAGGUCGACUCUAGAAAACAUG” was tested. Which binding signal (PUM1 PUF domain R3-EWS) did it give?
Answer: 3.46 log2 enrichment (interaction score)

Question: What about the binding signal (PUM1 PUF domain R6-HYL) of the same sequence?
Answer: 3.8 log2 enrichment (interaction score)

Question: And the binding signal (PUM1 PUF domain R3-GRP)?
Answer: 4.87 log2 enrichment (interaction score)

Question: What about the binding signal (PUM1 PUF domain R3-SRC) of the same sequence?
Answer: 2.73 log2 enrichment (interaction score)

Question: What about the binding signal (PUM1 PUF domain R7-KYR) of the same sequence?
Answer: 2.75 log2 enrichment (interaction score)

Question: What about the binding signal (PUM1 PUF domain R5-DRC) of the same sequence?
Answer: 3.83 log2 enrichment (interaction score)

Question: And the binding signal (PUM1 PUF domain R5-MRN)?
Answer: 3.24 log2 enrichment (interaction score)

Question: And the binding signal (PUM1 PUF domain R6-SFS)?
Answer: 4.67 log2 enrichment (interaction score)

Question: What about the binding signal (PUM1 PUF domain R3-YFG) of the same sequence?
Answer: 4.07 log2 enrichment (interaction score)

Question: And the binding signal (PUM1 PUF domain R5-DHV)?
Answer: 3.41 log2 enrichment (interaction score)

Question: And the binding signal (PUM1 PUF domain R8-KRR)?
Answer: 3.15 log2 enrichment (interaction score)

Question: What about the binding signal (PUM1 PUF domain R6-NWP) of the same sequence?
Answer: 2.64 log2 enrichment (interaction score)

Question: For “GGCUAGAACUAGUGGAUCCCCCGGCGCCCGGCGGCUCGAGCCCGGGUAAGUGUAAAUUGUCUGCAUGCCGCCGGGCGCCAUGCCUGCAGGUCGACUCUAGAAAACAUG”, which binding signal (PUM1 PUF domain R1-NRR) is on record?
Answer: 2.34 log2 enrichment (interaction score)

Question: Which binding signal (PUM1 PUF domain R4-GPQ) does the source give for “GGCUAGAACUAGUGGAUCCCCCGGCGCCCGGCGGCUCGAGCCCGGGUAAGUGUACAUAGUCUGCAUGCCGCCGGGCGCCAUGCCUGCAGGUCGACUCUAGAAAACAUG” here?
Answer: 2.42 log2 enrichment (interaction score)

Question: How did the binding signal (PUM1 PUF domain R5-KPC) turn out when “GGCUAGAACUAGUGGAUCCCCCGGCGCCCGGCGGCUCGAGCCCGGGUAAGUGUCAAUAGUCUGCAUGCCGCCGGGCGCCAUGCCUGCAGGUCGACUCUAGAAAACAUG” was run?
Answer: 4.19 log2 enrichment (interaction score)

Question: What about the binding signal (PUM1 PUF domain R5-DRC) of the same sequence?
Answer: 3.58 log2 enrichment (interaction score)

Question: What about the binding signal (PUM1 PUF domain R5-DHV) of the same sequence?
Answer: 3.11 log2 enrichment (interaction score)

Question: How did the binding signal (PUM1 PUF domain R7-KYR) turn out when “GGCUAGAACUAGUGGAUCCCCCGGCGCCCGGCGGCUCGAGCCCGGGUAAGUAUAAAUAGUCUGCAUGCCGCCGGGCGCCAUGCCUGCAGGUCGACUCUAGAAAACAUG” was run?
Answer: 3.64 log2 enrichment (interaction score)

Question: How did the binding signal (PUM1 PUF domain R1-NRR) turn out when “GGCUAGAACUAGUGGAUCCCCCGGCGCCCGGCGGCUCGAGCCCGGGUAAGUGUAAAUCGUCUGCAUGCCGCCGGGCGCCAUGCCUGCAGGUCGACUCUAGAAAACAUG” was run?
Answer: 3.87 log2 enrichment (interaction score)

Question: Which results are given for “GGCUAGAACUAGUGGAUCCCCCGGCGCCCGGCGGCUCGAGCCCGGGUAAGUGUAAUUAGUCUGCAUGCCGCCGGGCGCCAUGCCUGCAGGUCGACUCUAGAAAACAUG”?
Answer: binding signal (PUM1 PUF domain R3-EWS): 4.58 log2 enrichment (interaction score); binding signal (PUM1 PUF domain R3-GRP): 2.44 log2 enrichment (interaction score); binding signal (PUM1 PUF domain R3-SRC): 2.75 log2 enrichment (interaction score)

Question: With “GGCUAGAACUAGUGGAUCCCCCGGCGCCCGGCGGCUCGAGCCCGGGUAAGUCUAAAUAGUCUGCAUGCCGCCGGGCGCCAUGCCUGCAGGUCGACUCUAGAAAACAUG” as the sequence, how does the binding signal (PUM1 PUF domain R7-KYR) read?
Answer: 5.86 log2 enrichment (interaction score)

Question: For “GGCUAGAACUAGUGGAUCCCCCGGCGCCCGGCGGCUCGAGCCCGGGUAAGUUUAAAUAGUCUGCAUGCCGCCGGGCGCCAUGCCUGCAGGUCGACUCUAGAAAACAUG”, which binding signal (PUM1 PUF domain R7-RIQ) is on record?
Answer: 4.25 log2 enrichment (interaction score)

Question: What does the source list for “GGCUAGAACUAGUGGAUCCCCCGGCGCCCGGCGGCUCGAGCCCGGGUAAGUGUAAGUAGUCUGCAUGCCGCCGGGCGCCAUGCCUGCAGGUCGACUCUAGAAAACAUG”?
Answer: binding signal (PUM1 PUF domain R3-EWS): 5.34 log2 enrichment (interaction score); binding signal (PUM1 PUF domain R3-GRP): 3.91 log2 enrichment (interaction score); binding signal (PUM1 PUF domain R3-SRC): 4.05 log2 enrichment (interaction score)

Question: With “GGCUAGAACUAGUGGAUCCCCCGGCGCCCGGCGGCUCGAGCCCGGGUAAGUGUUAAUAGUCUGCAUGCCGCCGGGCGCCAUGCCUGCAGGUCGACUCUAGAAAACAUG” as the sequence, how does the binding signal (PUM1 PUF domain R5-DRC) read?
Answer: 4.23 log2 enrichment (interaction score)

Question: What about the binding signal (PUM1 PUF domain R5-DHV) of the same sequence?
Answer: 4.07 log2 enrichment (interaction score)

Question: Which binding signal (PUM1 PUF domain R6-EWC) does the source give for “GGCUAGAACUAGUGGAUCCCCCGGCGCCCGGCGGCUCGAGCCCGGGUAAGUGGAAAUAGUCUGCAUGCCGCCGGGCGCCAUGCCUGCAGGUCGACUCUAGAAAACAUG” here?
Answer: 3.23 log2 enrichment (interaction score)

Question: And the binding signal (PUM1 PUF domain R6-NWP)?
Answer: 2.26 log2 enrichment (interaction score)

Question: Which binding signal (PUM1 PUF domain R6-VWQ) does the source give for “GGCUAGAACUAGUGGAUCCCCCGGCGCCCGGCGGCUCGAGCCCGGGUAAGUGAAAAUAGUCUGCAUGCCGCCGGGCGCCAUGCCUGCAGGUCGACUCUAGAAAACAUG” here?
Answer: 8.55 log2 enrichment (interaction score)

Question: For “GGCUAGAACUAGUGGAUCCCCCGGCGCCCGGCGGCUCGAGCCCGGGUAAGCGUAAAUAGUCUGCAUGCCGCCGGGCGCCAUGCCUGCAGGUCGACUCUAGAAAACAUG”, which binding signal (PUM1 PUF domain R8-LYC) is on record?
Answer: 2.73 log2 enrichment (interaction score)

Question: And the binding signal (PUM1 PUF domain R8-RSR)?
Answer: 2.47 log2 enrichment (interaction score)

Question: What about the binding signal (PUM1 PUF domain R8-KRR) of the same sequence?
Answer: 5.14 log2 enrichment (interaction score)
